The source of these data is PubChem BioAssay AID463173 (ICCB-Longwood Screening Facility, Harvard Medical School, 2010).

The structures appear in SMILES notation. Out of some 52,000 compounds screened, about 4,300 (8.3%) were called active. This is one part of a sample in which actives are shown more often than they occur. Unmarked numbers belong to inactive results. Cut-off read from the data, not from the text of the source: active = survival mostly below about 52% (no sharp cut-off); inactive = mostly above about 56%.

The test has as its system DeltatarO mutant. Briefly: growth inhibition of S. aureus wild type versus tarO mutant, primary screen, teichoic acid synthesis inhibitors, RN4220, OD600 (AID 463173). As to conditions: OD600, 18 h, hits give low values, screened at 18.75 µg/mL (by protocol).
Turning to `COc1cc(-c2ccno2)ccc1S(=O)(=O)N1CCN(c2ccc(F)cc2)CC1`, the survival was 67%.

Consider `COc1ccc(CCN2C(=O)CN(C3CCCCCC3)C(=O)C2c2ccc(Cl)cc2)cc1OC` (stereo unspecified), for which the survival is 81%.

Consider `COc1ccc(CNC(=O)CCCn2ccc3cc(S(=O)(=O)N4CCCC4)ccc32)cc1`, for which the survival was 101%.

On to `Cc1nc(-c2ccc(S(=O)(=O)N3CCN(c4cccc(C(F)(F)F)c4)CC3)cc2)co1`, for which the survival was 67%.

In the case of `O=C(NCCCN1CCN(c2ccccc2F)CC1)c1cc2c(Cl)nc3ccccc3c2s1`, the survival is 51% (active).

On to `CS(=O)(=O)c1ncc(Cl)c(C(=O)N2CCN(c3cccc(Cl)c3)CC2)n1`, for which the survival was 17% (active).

On to `COc1ccc(C2c3c(-c4ccccc4O)n[nH]c3C(=O)N2Cc2ccco2)cc1` (stereo unspecified), for which the survival was 1% (active).

As to `CCOC(=O)C1CCCN(C(=O)c2cc3c(Cl)nc4ccccc4c3s2)C1` (stereo unspecified), the survival was 26% (active).

Consider `Cc1cccc(NC(=O)c2ccc(-n3cnc4cccnc43)cc2)c1C`, for which the survival was 82%.

As to `O=C(O)Cn1nc(N2CCN(c3ccc(F)cc3)CC2)ccc1=O`, the survival is 84%.

Regarding `Cc1cc(C)c(-c2n[nH]c3c2C(c2ccccc2F)N(Cc2ccco2)C3=O)c(O)c1` (stereo unspecified), the survival is 2% (active).

For the compound `O=C(c1ccc2c(c1)N(Cc1ccc(F)cc1)C(=O)c1ccccc1S2(=O)=O)N1CCN(Cc2ccccc2)CC1`, the survival was 72%.

As for `COc1ccc2c(c1)CCc1c(C(=O)Nc3c(C)nn(Cc4ccc(Cl)c(Cl)c4)c3C)noc1-2`, the survival was 153%.

With `COc1ccc(-c2nc3cc(NC(=O)COc4ccc(C)c(C)c4)ccc3o2)cc1`, the survival is 84%.

In the case of `O=S(=O)(c1ccc(-c2cnc(C3CC3)o2)cc1)N1CCN(c2cccc(Cl)c2)CC1`, the survival is 75%.

`O=c1[nH]c2ccc(N=Cc3ccccc3C(F)(F)F)cc2[nH]1`: the survival is 71% (active).

For `COc1ccc(S(=O)(=O)N2CCN(Cc3nc4ccc(C)cc4o3)CC2)cc1`, the survival was 84%.

In the case of `O=c1cc(-c2ccc(F)cc2)nc(SCc2nc(-c3cccc(C(F)(F)F)c3)no2)[nH]1`, the survival was 99%.

Consider `CCc1ccc(NC(=O)CSc2ccccn2)cc1`, for which the survival was 89%.

As for `CCOc1ccccc1-c1nc(C(N)=O)c2c(n1)n(-c1ccc3c(c1)OCO3)c(=O)n2C`, the survival was 79%.

For `O=C(Nc1nc2ccc(F)cc2s1)c1nc(SCc2ccccc2F)ncc1Cl`, the survival was 48%.

In the case of `Cc1nc2nc(SCC(=O)O)nn2c(C)c1Cc1c(F)cccc1Cl`, the survival is 93%.

In the case of `COc1cc(OC)c(NC(=O)NCCn2nnc3cc(S(=O)(=O)N(C)C)ccc32)cc1Cl`, the survival was 88%.

On to `Cc1ccc(C2c3[nH]c4ccccc4c3CCN2C(=O)CSc2ccccc2)cc1` (stereo unspecified), for which the survival was 69%.

Consider `COC(=O)c1ccccc1NC(=O)c1ncoc1-c1ccco1`, for which the survival is 62%.

`COc1ccc(-c2cc(C(F)(F)F)nc(SCC(=O)NCCc3ccccc3)n2)cc1OC`: the survival is 58%.

On to `COc1cccc(CNC(=O)CCc2nnc3n(CC(C)C)c(=O)c4ccccc4n23)c1`, for which the survival is 85%.

Take `COc1cccc(NC(=O)Cn2c(=O)oc3cc(S(=O)(=O)N4CCCCC4)ccc32)c1`: the survival was 112%.

With `Cn1cnc2c(=O)oc3ccc(S(=O)(=O)N4CCN(c5cccc(C(F)(F)F)c5)CC4)cc3c21`, the survival was 108%.

For `Cc1onc(-c2ccccc2Cl)c1C(=O)NC(C(=O)O)C(C)C` (stereo unspecified), the survival is 86%.

Turning to `O=C(N/C(=C\c1ccc(F)cc1)C(=O)N1CCOCC1)c1ccccc1`, the survival is 98%.

For the compound `O=C(Nc1ccc(O)c(-c2nc3ccccc3o2)c1)c1sc2ccccc2c1Cl`, the survival is 105%.

As for `O=C(CN(c1ccc(Cl)c(C(F)(F)F)c1)S(=O)(=O)c1ccccc1)Nc1cccnc1`, the survival is 47% (active).

Consider `COCCNC(=O)CSc1nc2ccccc2nc1Cc1ccc(C)cc1`, for which the survival is 78%.

As for `CCCCCN1C(C(=O)c2ccccc2)=C(OC(=O)CC)c2ccccc2S1(=O)=O`, the survival was -4% (active).

Regarding `COc1cccc(C(C(=O)NCC2CCCO2)N(CC2CCCO2)C(=O)CC2C(=O)c3ccccc3S2(=O)=O)c1` (stereo unspecified), the survival is 90%.

For the compound `COc1cccc(C2CC(=O)Nc3c2ccc(C)c3C)c1OC` (stereo unspecified), the survival is 94%.

On to `Cc1ccc(S(=O)(=O)N2CCOCC2)cc1C(=O)Nc1ccccc1C(=O)O`, for which the survival is 83%.

For the compound `CCOC(=O)c1ccc(N2C(=O)c3[nH]nc(-c4ccc(OC)cc4)c3C2c2cccc(O)c2)cc1` (stereo unspecified), the survival is 57%.

For the compound `Cc1ccc(NC(=O)c2sc3ncnc(N(C)C4CCCCC4)c3c2C)cc1`, the survival is 144%.

For the compound `CC1CCCN(C(=O)c2cc3c(=O)n(C)c4ccccc4c3s2)C1` (stereo unspecified), the survival is 138%.

With `Cc1ccccc1-c1nnc(CN2CCN(c3cccc(C)c3C)CC2)o1`, the survival was 61%.

Turning to `CSc1nc(NC(C)=O)nc(C)c1Br`, the survival was 103%.

Turning to `CC(C)(C)CC(=O)NCC(c1ccc2c(c1)OCO2)N1CCOCC1` (stereo unspecified), the survival was 80%.

On to `C=C(C)CSc1nc2sc3c(c2c(=O)n1Cc1ccccc1)CC(C)(CC)OC3` (stereo unspecified), for which the survival is 42% (active).

Regarding `Oc1c(C(c2ccccc2)N2CCOCC2)sc2nc(-c3ccco3)nn12` (stereo unspecified), the survival is 69%.

With `COc1ccc(CNC(=O)C2CCN(c3nnc(-n4c(C)ccc4C)s3)CC2)c(OC)c1`, the survival is 87%.

On to `CCN(Cc1ccccc1)C(=O)Cn1c(=O)n(Cc2ccccc2)c(=O)c2c1c1cc(OC)ccc1n2C`, for which the survival is 59%.

Turning to `Cc1cccc(OCC(=O)Nc2nonc2-c2ccc(Br)cc2)c1C`, the survival is 68%.

In the case of `CCN(C(=O)CCc1nc(-c2ccc(C)cc2)no1)c1cccc(C(F)(F)F)c1`, the survival was -5% (active).

For the compound `Cc1ccc(C(=O)c2cn(Cc3ccc(F)cc3)c3nc(C)ccc3c2=O)cc1`, the survival is 85%.

On to `Cc1ccc(CCNc2nc3c(S(=O)(=O)c4ccc(C)cc4)nnn3c3ccsc23)cc1`, for which the survival was 108%.

In the case of `O=C(NCCc1ccccc1)c1cnc2sc(N3CCOCC3)nn2c1=O`, the survival is 100%.

As to `CCOc1ccc(CC(=O)Nc2c(C(=O)c3ccc(F)cc3)oc3ccccc23)cc1OCC`, the survival was 42% (active).

Turning to `CCOC(=O)c1ccccc1NC(=O)CSc1ccc(-c2sc(C)nc2C)nn1`, the survival is 91%.

On to `CCOC(=O)c1cc2c(ccn2C)n1Cc1ccc(OC(F)(F)F)cc1`, for which the survival is 96%.

As for `Cc1ccc(S(=O)(=O)Nc2nc3n(n2)C(c2ccc(Cl)cc2)C=C(c2ccccc2)N3)cc1` (stereo unspecified), the survival was 2% (active).

`COc1cccc(Nc2sc(C(=O)c3ccc(F)cc3)c(N)c2C(=O)NCc2ccc(Cl)cc2)c1`: the survival was 8% (active).

As to `CN(CC(=O)Nc1cccc(C(F)(F)F)c1)S(=O)(=O)c1ccc2[nH]c3c(c2c1)CCCC3`, the survival is 94%.

On to `CC(CNc1nc2ccccc2c2nc(-c3ccccc3)nn12)c1ccccc1` (stereo unspecified), for which the survival was 121%.

In the case of `Cc1ccc(CN(Cc2ccco2)C(=O)c2oc3cc(Br)ccc3c2C)cc1`, the survival is 43% (active).

Consider `Cc1cc(=O)n(Cc2cccc(Cl)c2)c2c1c(C)nn2C`, for which the survival was 102%.

Turning to `CCCCCn1c(=O)[nH]c2cc(C(=O)N3CCN(c4ccc(OC)cc4)CC3)ccc2c1=O`, the survival is 135%.

`COc1nnc(-c2ccc(N3CCCCC3)c(NC(=O)c3ccccc3)c2)c2ccccc12`: the survival is 0% (active).

On to `COCCNC(=S)N1CCC(NC(=O)Nc2ccc(F)cc2)CC1`, for which the survival is 91%.

`Cc1cc(C)c2oc(-c3cccc(NC(=O)c4ccc(-c5cccc([N+](=O)[O-])c5)o4)c3)nc2c1`: the survival is 75%.

Consider `Cc1cccc2cc(CN(Cc3ccco3)C(=O)N3CCOCC3)c(Cl)nc12`, for which the survival was 85%.

Turning to `COc1ccc(N2CCN(C(=O)c3ccc4nc(N5CCC(C)CC5)sc4c3)CC2)cc1`, the survival is 84%.

On to `Cc1ccc(C(=O)N2c3ccc(C)cc3C(C)(c3ccccc3)CC2(C)C)cc1` (stereo unspecified), for which the survival is 4% (active).

Regarding `Cc1cccc(Cn2cccc2CNS(=O)(=O)c2ccccc2F)c1`, the survival is -2% (active).

With `Fc1ccc(-c2cn3cc(Cc4ccccc4)sc3n2)cc1`, the survival was 81%.

As for `Cc1cc(NC(=O)N2CC=C(c3c[nH]c4ccccc34)CC2)ccc1Br`, the survival is 81%.

For the compound `Cc1c(Cl)cccc1NC(=O)c1ccc2c(c1)CCCN2S(C)(=O)=O`, the survival is 70%.

In the case of `CCOC(=O)c1c(NC(=O)c2ccccc2OCC)sc2c1CCC(CC)C2` (stereo unspecified), the survival was -2% (active).

Consider `CCOC(=O)/C(C#N)=C/C1=C(N)CC(C)(C)OC1`, for which the survival was 95%.

`CCCS(=O)(=O)c1ncc(Cl)c(C(=O)Nc2scc(-c3ccccc3)c2C(=O)OCC)n1`: the survival is 25% (active).

Take `CCC(=O)N1c2ccccc2CC1C(=O)NCCc1cc(OC)c(OC)c(OC)c1` (stereo unspecified): the survival was 129%.

Turning to `O=S(=O)(c1ccccc1)c1nc(-c2ccc(F)cc2)oc1NCc1ccccc1`, the survival is 67%.

With `Cc1cc(OCC(=O)Nc2ccc(C(=O)OC3CCCCC3)cc2)cc(C)c1Cl`, the survival was 50%.

As to `COc1cccc(C(=O)Nc2ccccc2C(=O)OCc2cc(=O)n3c4c(sc3n2)CCCC4)c1`, the survival is 57%.

Take `COc1ccccc1CNC(=O)CSc1ncc2c(n1)-c1ccccc1N(Cc1ccc(C)cc1)S2(=O)=O`: the survival is 64%.

In the case of `CCc1ccc2c(c1)c(=O)c(S(=O)(=O)c1ccccc1)cn2CC(=O)Nc1ccc(OC)cc1`, the survival is 76%.

As to `Cc1ccc(CCNC(=O)CCn2c(=O)c3cccn3c3ccc(F)cc32)cc1`, the survival was 39% (active).

Consider `COc1cccc(CNC(=O)c2ccc(Cn3c(SCc4ccccc4)nc4cccnc43)cc2)c1`, for which the survival was 74%.

On to `Cc1cccc(OC(=O)c2cc(-c3ccc(Cl)cc3)on2)c1C`, for which the survival was 106%.

For `O=C(CSc1nnc(-c2ccccc2)c(-c2ccccc2)n1)Nc1ccccc1Cl`, the survival was 75%.

With `CCCOc1ccc(C(=O)N(Cc2cccs2)c2ccc(C)cc2)cc1`, the survival was 70%.

On to `CCc1ccc(NCc2cc3ccc(OC)cc3n(CC(=O)Nc3ccc(F)cc3F)c2=O)cc1`, for which the survival was 79%.

`CCOC(=O)c1ccccc1NC(=O)Cn1c(=O)n(-c2ccc(CC)cc2)c(=O)c2c(C)c(C(=O)N(C)C)sc21`: the survival is 0% (active).

For `Cc1cccc(-c2nc3c4ccccc4nc(N4CCN(c5ccc(F)cc5)CC4)n3n2)c1`, the survival is 65%.

As for `CCn1c(CNc2nc(-c3ccccc3)cs2)nnc1SCC(=O)c1ccc(OC)cc1`, the survival was 87%.
